Compound activity from PubChem.
Most compounds without a hit are left out; they make up all but 2.8% or so of the library.
DRD3 agonist = qHTS of D3 Dopamine Receptor Agonist: qHTS; D(3) dopamine receptor (Homo sapiens), P35462; D3R DiscoveRx beta-arrestin cells, luminescence, 90 min; max activation, %; 410,000 compounds, 0.58% hits; AID 652048, 2013; in the data active means max activation above about 30%; further: 0% is about no effect
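Agonist mode: compounds and dopamine controls were applied to plated cells for 90 min at 37 degrees C after an overnight attachment at 1500 cells/well. Luminescent read-out followed 30 - 60 minutes at room temperature with DiscoveRx detection reagent.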
B2AR arrestin = qHTS assay of beta-arrestin-biased ligands of beta2-adrenergic receptor | Beta-2 adrenergic receptor (Homo sapiens), P07550 | 330,000 compounds, 0.02% hits | Potency, µM (titrated, usually from 46.1 µM), for inactives: top-dose activation, actives largely listed as activators | beta-arrestin recruitment to beta2AR, cell-based reporter; active means well fitted activation curve with a large enough effect; inconclusive means small, poorly fitted or top-dose-only effect;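 further: potency means the concentration at half of the fitted maximal effect; 0% = DMSO controls and full agonism = EC100 isoproterenol or metaproterenol; nearly all actives have a fitted effect of over 65% in size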
Target sequence (P07550 whole entry, looked up): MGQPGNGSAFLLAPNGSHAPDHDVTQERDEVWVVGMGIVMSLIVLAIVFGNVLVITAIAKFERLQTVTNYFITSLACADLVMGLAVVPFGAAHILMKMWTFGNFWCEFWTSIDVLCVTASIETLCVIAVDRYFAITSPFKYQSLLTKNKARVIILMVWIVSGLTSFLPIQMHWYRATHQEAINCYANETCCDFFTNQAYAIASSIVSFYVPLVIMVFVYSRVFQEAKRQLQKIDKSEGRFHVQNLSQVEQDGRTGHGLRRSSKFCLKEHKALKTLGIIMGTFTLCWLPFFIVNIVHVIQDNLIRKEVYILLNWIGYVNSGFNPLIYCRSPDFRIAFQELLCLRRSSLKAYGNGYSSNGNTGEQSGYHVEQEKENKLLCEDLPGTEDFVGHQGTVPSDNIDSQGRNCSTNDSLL
DRD3 antagonist = qHTS of D3 Dopamine Receptor Antagonist: qHTS. D(3) dopamine receptor (Homo sapiens), P35462. D3R cells, DiscoveRx beta-arrestin luminescence, antagonist mode; hits give low values. max response, negative = inhibition, %. 360,000 compounds, 2.5% hits; in the data active means max response below about -50%; inconclusive means no clear call, values can overlap the other calls; further: on the % scale 0 is the no-effect control and ±100 the full control effect
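Cells plated overnight at 1500 cells/well, then exposed to library compounds with dopamine controls for 90 minutes at 37 degrees C. DiscoveRx reagent added for 30–60 minutes at room temperature; luminescence read, quantitative HTS format.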
Giardia kill = Small Molecules that selectively kill Giardia lamblia: qHTS. Giardia lamblia trophozoite viability. activity change, % at 7.66 µM, hits read low. 340,000 compounds, 0.15% hits. AID 540267, 2011; in the data active means activity change below about -80%; inconclusive means between about -30% and that limit;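 further: parasites exposed to compound for two days anaerobically before the ATP read; on the % scale 0 is the no-effect control and ±100 the full control effect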
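Giardia trophozoites, 100 cells per well, were exposed to compounds for 48 hrs at 37 deg C under anaerobic conditions; viability was then read as ATP content by bioluminescence after 15-30 min at room temperature.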
Active calls of the source: *; ? = inconclusive; . = no result shown.

SMILES	DRD3 agonist	B2AR arrestin	DRD3 antagonist	Giardia kill
Cc1ccc(Cl)c(OCCN2CCCC(C)C2)c1 (stereo unspecified)	-8	-1%	-68*	1
S=C(NCCCN1CCOCC1)NN=C1c2ccccc2-c2ccccc21	-18	.	-71*	.
Cc1ccc(NC(=O)Cn2c(-c3nonc3N)nc3ccccc32)cc1Cl	2	.	.	.
CCCNC(=O)C(Cc1ccccc1)NC(=O)c1ccccn1 (stereo unspecified)	-7	0%	-56*	10
COc1ccc(-c2ccoc2)cc1C1C2C=CCC(C)C2C(=O)N1Cc1ccccc1 (stereo unspecified)	.	.	.	-3
CCN1C(=O)/C(=C\N2CCN(c3ccc(F)cc3)CC2)SC1=S	34*	0%	58	9
O=C(C1CCCN(S(=O)(=O)c2ccc(Br)s2)C1)N1CCN(c2ccc(F)cc2)CC1 (stereo unspecified)	5	.	.	.
O=c1[nH]c2ccccc2n1CCCN1CCCCC1	-16	0%	-61*	-8
COc1ccc(C(=O)C(CCCCC(CN(C)C)C(=O)c2ccc(OC)cc2)CN(C)C)cc1 (stereo unspecified)	-13	3%	?	11
Cc1ccccc1/C=C/C(=O)c1ccc([N+](=O)[O-])o1	-18	0%	-58*	10
CCOC(=O)C1=C(COC(=O)CCOc2ccc(OCC)cc2)NC(=O)NC1C (stereo unspecified)	6	0%	28	-9
COCc1cc(=O)[nH]c(SCCS(=O)(=O)c2ccc(Cl)cc2Cl)n1	-8	-1%	-62*	12
Cc1cccc(N2C(=O)N(Cc3ccc(C(C)(C)C)cc3)c3ccccc3S2(=O)=O)c1	2	.	.	.
COC(=O)c1c(-c2ccc(OC)cc2)sc2ccccc12	.	3%	.	.
CC(C)c1cc(-c2nc(-c3ccccc3)no2)n[nH]1	7	.	.	.
O=S(=O)(c1ccccc1)c1nc(-c2ccccc2Cl)oc1N1CCCCCC1	-7	.	.	.
Cc1cccc(NC(=O)c2oc3ccc(S(=O)(=O)N4CCOCC4)cc3c2C)c1C	41*	0%	51	-2
NC(=S)N/N=C/c1ccccc1OC(=O)c1cc2ccccc2oc1=O	0	13µM*	-22	-1
CC(C)NC(=O)CN1CCN(c2ncccn2)CC1	6	-1%	-54*	-9
COC(=O)c1ccc(NC(=O)C(C)N2Cc3ccccc3C2=O)cc1 (stereo unspecified)	-7	.	.	.
C/C=C\C=C/C(=O)Nc1cccc(C2=NOC3(C2)C[C@@H](C(N)=O)N(C(=O)CCCCC)C3)c1 (stereo partly specified)	11	-1%	46	-20
CCCCN(C(=O)C1CC(=O)N(c2ccc3c(c2)OCCO3)C1)c1c(N)n(CCCC)c(=O)[nH]c1=O (stereo unspecified)	-5	0%	5	-7
CNS(=O)(=O)c1cccc(C(=O)NCC(c2cccs2)N(C)C)c1 (stereo unspecified)	-7	0%	-72*	-2
CC(=O)NC(c1ccc(C)cc1)c1cc(Cl)c2cccnc2c1O (stereo unspecified)	-15	-1%	-79*	1
Cc1nn(C(CC(=O)O)C(=O)O)c(C)c1Br (stereo unspecified)	42*	0%	-22	1
SMILES	DRD3 agonist	B2AR arrestin	DRD3 antagonist	Giardia kill
Cc1cccc(C)c1C(O)c1ncc(-c2cccc3ccccc23)[nH]1 (stereo unspecified)	1	.	-76*	.
CC(C)C[C@H]1CNC(=S)N1CC1CCN(CCCC2CCCC2)CC1	-44	.	-63*	5
O=C(NC(c1ccc(Cl)cc1)c1cnccn1)C1CCN(Cc2ccccc2)CC1 (stereo unspecified)	-15	.	19	.
Cc1ccc(C(=O)Nc2nc(-c3ccccc3)c(-c3ccccc3)o2)cc1	-21	0%	-85*	7
CC(=O)c1ccc(OC2(C)CCN(Cc3ccc(C)cc3)C2)cc1 (stereo unspecified)	-11	.	-102*	.
CNCCCCOc1ccc(C(C)(C)C)cc1Cl	-17	0%	-50*	-2
CC(=O)Nc1ccc2c(c1)nc(CCN1CCN(c3ccccn3)CC1)n2C	-10	0%	2	15
CCC(=O)Nc1cccc(-c2nnc(SCC(=O)c3ccccc3)n2C)c1	-8	?	-52*	-11
COc1ccc(Cl)cc1NC(=O)c1cc(C)nn1-c1ccccc1	-7	.	.	.
COc1ccc(N(Cc2ccccc2)C(=O)c2nc(S(C)(=O)=O)ncc2Cl)cc1	-27	.	.	.
OCc1ccccc1OCCCN1CCC(Cc2ccccc2)CC1	-25	0%	-66*	2
CCC(=O)Nc1ccc2c(c1)nc(CCN1CCCCC1)n2C	-9	0%	-5	-16
O=C(CCCCCNC(=O)N1CCn2c1nc1ccccc12)N[C@@H](Cc1ccccc1)C(=O)O	30*	-1%	-17	2
Cn1c(=O)c([N+](=O)[O-])c(-n2ccnc2)c2ccccc21	-22	0%	-51*	9
COc1cc(C(=O)Nc2ccc(OCc3cc(=O)n4cccc(C)c4n3)cc2)cc(OC)c1OC	7	.	.	.
N[C@H](C(=O)O)[C@@H]1CC(Cl)=NO1	6	.	.	.
CC(C)N=c1scc(-c2cccs2)n1/N=C/c1ccc(O)c(O)c1O	64*	5%	49	17
C=CCOc1ccc(CNc2nccs2)cc1OCC	8	-1%	-54*	17
Cc1ccc(Nc2c(-c3ccc(N(C)C)cc3)nc3ccccn23)cc1	-15	.	.	.
COCCCn1c(=S)[nH]c2ccc(N3CCOCC3)cc2c1=O	-1	0%	-19	-5
OC(COc1ccc(Cl)c2ccccc12)CN1CCN(c2ccccn2)CC1 (stereo unspecified)	72*	0%	5	-11
COc1ccc(C(=O)NCCCN=C2NS(=O)(=O)c3ccccc32)cc1	-25	-1%	-75*	-1
COc1cc(C(=O)N2CCN(C/C=C/c3ccccc3)CC2)cc(OC)c1OC	33*	0%	29	-12
CC(C)C[C@@H](CO)N(Cc1ccccc1)S(=O)(=O)N(Cc1ccccc1)[C@@H](CO)CC(C)C	-16	0%	123	20
CN1C[C@H](C(=O)N[C@]2(C)O[C@@]3(O)[C@@H]4CCCN4C(=O)[C@H](Cc4ccccc4)N3C2=O)C[C@@H]2c3cccc4[nH]cc(c34)C[C@H]21	2	.	.	.
COc1ccc(N2CCN(C(c3cccs3)c3nnnn3C3CCCC3)CC2)cc1 (stereo unspecified)	0	0%	8	-10
O=C(CNC(=O)c1ccccc1Br)N/N=C\c1cc([N+](=O)[O-])cc(Br)c1O	-27	0%	-76*	6
CO/N=C(\C(=O)N[C@@H]1C(=O)N2C(C(=O)[O-])=C(C[n+]3ccc(N)n3CCO)CS[C@H]12)c1csc(N)n1	-1	.	.	.
